Source: PubChem (National Center for Advancing Translational Sciences (NCATS))
Nrf2 inh – Nrf2 pathway inhibition | Potency, µM (series often up to 46 µM), most hits filed as inhibitors | AID 504444 | A549 ARE-Fluc reporter, luciferase luminescence, 18-24 h | actives 2.1% (n = 360,000); further: nearly all actives have a fitted effect of over 60% in size
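A549 ARE_Fluc cells (5000/well, 5% FBS OPTI-MEM) pre-incubated 2 h, then treated with compounds 18-24 h at 37C/5% CO2 in concentration-response. CellTiter-Fluor viability read first; BugLite luciferase luminescence after 15 min at room temperature gives Nrf2 activity.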
Nrf2 activator – activates Nrf2 signaling; AREc32 ARE-luciferase reporter (MCF7-derived line), luminescence, 24 h; Potency, µM (titrated, usually from 46.1 µM), most hits filed as activators; actives 0.31% (n = 410,000); further: nearly all actives have a fitted effect of over 65% in size
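Luciferase luminescence (Steady-Glo, 30 min at room temperature) served as the read-out of ARE activation in AREc32 cells treated with compounds for 24 hr at 37 deg C.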
A549 tox – kills or reduces viability of A549 cells in Nrf2 counter-screen; Potency, µM (doses to about 46 µM), hits mostly inhibitors; AID 504648; actives 0.16% (n = 390,000); A549 ARE-Fluc cells, CellTiter-Fluor viability, 18-24 h
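A549 ARE-Fluc cells in 5% FBS OPTI-MEM, 5000 cells/well, rested 2 h then exposed to compounds in concentration-response for 18-24 h at 37 °C. Viability by CellTiter-Fluor fluorescence (Ex 405/Em 525) after 30 min; luciferase luminescence (BugLite, 15 min, RT) read afterwards.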
ALOX12 inh – inhibitors of human 12S-lipoxygenase ALOX12 | P18054 | purified 12hLO, xylenol orange hydroperoxide absorbance | Potency, µM (top dose mostly 108 µM), hits mostly inhibitors | actives 1.1% (n = 580,000)
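Purified human 12hLO (150 nM final) in 25 mM Hepes, 0.01% Triton X-100, pH 7.0 was preincubated 15 min at room temperature with compound. Then 40 uM arachidonic acid was added, 30 min. Hydroperoxide was read by Fe-XO absorbance ratio 573/405 nm.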
mIDH1 inhibitor – blocks human mutant IDH1 R132H enzyme; actives 0.093% (n = 390,000); O75874; IDH1-R132H enzyme, NADPH consumption, diaphorase/resazurin fluorescence; AID 602179; Potency, µM (highest dose often 76.6 µM), most hits filed as inhibitors; further: nearly all actives have a fitted effect of over 65% in size
Target sequence (O75874 whole entry R132H, stated change not applied): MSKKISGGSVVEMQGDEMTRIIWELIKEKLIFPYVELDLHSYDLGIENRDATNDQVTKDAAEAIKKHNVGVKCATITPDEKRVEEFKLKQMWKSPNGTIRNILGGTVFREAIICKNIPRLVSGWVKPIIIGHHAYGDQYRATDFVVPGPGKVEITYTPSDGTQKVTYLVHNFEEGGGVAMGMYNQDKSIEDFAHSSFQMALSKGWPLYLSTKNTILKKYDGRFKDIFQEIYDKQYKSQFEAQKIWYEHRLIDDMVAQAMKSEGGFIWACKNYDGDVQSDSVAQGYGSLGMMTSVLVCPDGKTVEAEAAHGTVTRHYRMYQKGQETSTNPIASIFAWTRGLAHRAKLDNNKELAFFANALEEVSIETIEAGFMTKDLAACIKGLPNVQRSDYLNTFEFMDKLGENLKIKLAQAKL
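IDH1-R132H (0.5 ug/mL) preincubated 30 min with compound, then NADPH (0.016 mM) and alpha-KG (2 mM) added; 80 min at RT, pH 7.5. Remaining NADPH coupled via diaphorase/resazurin to fluorescence (540/590 nm); concentration-response curves normalized to no-enzyme control.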
LDHA inh – LDHA (human) enzyme inhibition | actives 0.15% (n = 480,000) | P00338 | purified LDHA, NADH/diaphorase-resazurin fluorescence; hits give low values | AID 1347041 | activity change, % (values are at about 110 or 230 µM); in the data active means activity change below about -30%; inconclusive means mostly about -25% to -30%
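Human LDH5 at 2 nM final in Tris HCl pH 7.4 with 0.06 mM NADH and 0.2 mM pyruvate, reacted 5 minutes at room temperature. Remaining NADH coupled via diaphorase/resazurin; resorufin fluorescence read at 0 and 20 minutes, normalized to enzyme-free and DMSO wells.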
Numbers stand for hits; 0 = inactive; ? = inconclusive; - = not tested or not shown; ! = not confirmed by another sample; [ ] = dose if it differs, or a comment. In the library only some 2.7% were active in any assay of this set; here they are far more common. Unless noted, the call rests on the fitted dose curve; in most records, active means well fitted curve in the direction sought with a large enough effect; inconclusive means small, poorly fitted or top-dose-only effect, or another doubt; inactive means no such curve, though single readings can be large; an effect the other way counts as inactive or inconclusive.

SMILES	Nrf2 inh	Nrf2 activator	A549 tox	ALOX12 inh	mIDH1 inhibitor	LDHA inh
CN(C)c1cc[n+](CC(=O)Nc2ccc(Oc3ccccc3)cc2)cc1	23µM	0	0	0	0	0
O=S(=O)(/C=C/c1ccccc1)Oc1ccccc1	0	13µM	0	0	0	0
O=C(CSc1nc2ccccc2s1)Nc1cc(S(=O)(=O)N2CCOCC2)ccc1O	0	0	0	22µM	0	0
CN(CC(=O)N1CCCC(CCc2ccc(F)cc2)C1)C1CCNCC1 (stereo not drawn)	-	-	-	0	-	-
CC1CC2C3CCC4=CC(=O)C=CC4(C)[C@@]3(Cl)C(O)CC2(C)C1(O)C(=O)CO (stereo partly drawn)	?	0	0	0	0	0
CCOC(=O)CNC(=S)N(Cc1cccs1)C1CCCC1	0	0	0	0	0	0
N#Cc1ccc(S(=O)(=O)N2CCC(C(=O)Nc3ccnn3Cc3ccccc3Cl)CC2)cc1	-	-	-	0	-	0
O=C(N/N=C/C(Br)=C/c1ccccc1)c1cccs1	?	10µM	?	0	0	0
CC1=NN(c2ccccc2)C(=O)/C1=C/c1ccc(Cl)cc1	0	0	0	6.31µM	0	0
O=C(Nc1cccc2nsnc12)c1ccc(F)cc1	?	11.2µM	0	0	0	0
CC(NC(=O)CNC(=O)OC(C)(C)C)c1ccccc1 (stereo not drawn)	-	-	-	0	-	0
CCO[C@H]1OC(C(=O)NCc2ccccc2)=C[C@@H](c2ccc(Br)cc2)[C@@H]1CCCO	0	0	0	0	0	0
Cc1cc(C)c2c(N)c(C(=O)NN3CC(=O)N(c4ccccc4)CC3=O)sc2n1	0	0	0	50µM	0	0
COc1ccc(C2/C(=C(\O)c3ccc(C)cc3)C(=O)C(=O)N2CCCO)cc1 (stereo not drawn)	-	-	-	0.56µM	-	0
Cc1ccc(NC(=O)c2cccc(S(=O)(=O)N3CCN(c4ccccc4)CC3)c2)nc1	14.6µM	0	0	0	0	0
CN1CCc2cccc3c2[C@H]1Cc1ccc(O)c(O)c1-3	0	0	0	1.4µM!	0	0
COc1ccccc1Nc1nc(-c2cccc(N3C(=O)c4ccccc4C3=O)c2)cs1	0	0	0	0	0	0
COc1ccc(-c2noc(Nc3ccc(OC)cc3OC)n2)cc1	-	-	-	0	-	-
COC(=O)C1=C(C)N(C)C(C)=C(C(=O)OC)C1c1ccccc1C(F)(F)F	-	-	-	0	-	0
COc1cc(OC)cc(C(=O)Nc2ccc3oc(-c4ccccc4F)cc(=O)c3c2)c1	-	-	-	?	-	0
COc1cccc(N2C(=O)NC(=NC3CCCC3)C23CCCN(CC2CCCCC2)C3)c1 (stereo not drawn)	-	-	-	79µM	-	-
Cc1nc2c(=O)n(C)c(=O)n(C)c2nc1Cl	18µM	?	?	0	0	0
CCC(C)(C)C1CCc2[nH]nc(C(=O)NCCCNC(=O)OC(C)(C)C)c2C1 (stereo not drawn)	26µM	0	0	0	0	0
COc1ccc(CCNc2nc(-c3sc(C)nc3C)cs2)cc1OC	20.6µM	0	?	?	0	0
Cc1cc(OCC(O)CN2CCN(c3cccc(Cl)c3)CC2)ccc1Cl (stereo not drawn)	0	0	0	40µM	0	0
SMILES	Nrf2 inh	Nrf2 activator	A549 tox	ALOX12 inh	mIDH1 inhibitor	LDHA inh
C#CCNC[C@@H]1C=C(C)[C@H](Cc2nnc(Cc3c[nH]c4ccccc34)o2)C[C@H]1C(C)C	-	-	-	0	-	-
Cc1cccc(Cn2nnc3c2C(=O)c2ccccc2C3=O)c1	21µM	0	?	0	0	0
CC(C)(C)c1ccc(C(=O)Nc2ccc([C@H]3OCC(=O)N[C@@H]3CO)cc2)cc1	-	-	-	0	-	-
COc1ccccc1C(=O)Sc1ccc(Cl)cc1	-	-	-	?	-	0
CCOc1ccc(/C(O)=C2\C(=O)C(=O)N(c3nccs3)C2c2ccc(C)cc2)cc1 (stereo not drawn)	-	-	-	6.3µM	-	0
CCC(C(=O)Nc1ccc(C(F)(F)F)cc1)n1cnc2ccccc2c1=O (stereo not drawn)	-	-	-	?	-	0
CC(C)C[C@H](NC(=O)OC(C)(C)C)C(=O)N/N=C/c1ccc2nccnc2c1	0	0	0	0	0	0
O=C(Cc1cccs1)N(Cc1ccco1)C1CC1	-	-	-	14µM	-	0
COc1ccc(Cl)cc1NC(=O)c1c(-c2ccccc2)noc1C	0	0	0	?	0	0
NC(N)=NC(=O)Cc1c(Cl)cccc1Cl	8.2µM	0	0	0	0	0
O=C(O)c1cc(-c2ccc(/C=C3/SC(=S)N(Cc4ccccc4)C3=O)o2)ccc1Cl	0	0	0	13µM	0	0
